# High-throughput results deposited in PubChem BioAssay by National Center for Advancing Translational Sciences (NCATS).
# G9a inh = inhibitors of human histone lysine methyltransferase G9a. AID 504332. Potency, µM (titrated, usually from 102 µM), most hits filed as inhibitors. Q96KQ7. actives 8.8% (n = 350,000). G9a H3K9 monomethylation, AlphaScreen, 2 h; also: nearly all actives have a fitted effect of over 75% in size
#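 Enzyme 20 nM + cpd, 15 min RT; add b-H3K9 pep 500 nM / SAM 20 uM; 2 h RT; anti-H3K9me1 Ab 0.5 ug/mL + SA donor / anti-rabbit acceptor beads 20 ug/mL each, 10 min; AlphaScreen read.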
# PI5P4Ka inh = PI5P4K alpha (human) kinase inhibition; PI5P4Kalpha enzyme, ADP-Glo luminescence, 60 min; active compounds read low; actives 1.2% (n = 330,000); P48426; max response, %; active = max response of -50% or lower; inconclusive = between -30% and -50%; inactive = -30% or higher; also: value at the top dose of about 77 µM
# Target sequence (P48426 whole entry, looked up): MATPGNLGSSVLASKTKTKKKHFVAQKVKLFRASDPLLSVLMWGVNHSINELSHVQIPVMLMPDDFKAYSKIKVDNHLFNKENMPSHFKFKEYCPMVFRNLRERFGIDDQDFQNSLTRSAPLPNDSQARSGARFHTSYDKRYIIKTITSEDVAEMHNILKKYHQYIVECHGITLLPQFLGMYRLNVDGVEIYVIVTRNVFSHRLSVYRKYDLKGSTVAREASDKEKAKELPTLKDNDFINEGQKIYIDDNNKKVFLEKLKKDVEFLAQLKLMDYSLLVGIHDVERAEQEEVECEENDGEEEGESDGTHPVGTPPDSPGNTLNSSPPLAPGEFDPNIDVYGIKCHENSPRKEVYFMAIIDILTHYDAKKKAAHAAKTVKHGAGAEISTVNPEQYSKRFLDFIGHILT
#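 Luminescence from ADP-Glo served as readout of PI5P4Kalpha activity in a qHTS format. Reaction: enzyme, substrate, compound, ATP at 5 microM final, 60 min at RT.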
# JMJD2A Tudor = inhibitors of human JMJD2A Tudor domain. O75164. AlphaScreen JMJD2A-Tudor / H3K4me3 peptide binding. Potency, µM (titrated, usually from 114 µM), actives largely listed as inhibitors. actives 4.4% (n = 390,000); also: nearly all actives have a fitted effect of over 50% in size
# BAZ2B inh = blocks human BAZ2B. actives 4.4% (n = 360,000). AlphaScreen BAZ2B-H3K14Ac peptide displacement. Potency, µM (top dose mostly 114 µM), actives largely listed as inhibitors. AID 504333; also: nearly all actives have a fitted effect of over 60% in size
#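 AlphaScreen displacement of biotin-H3(5-23)K14Ac peptide (50 nM final) from BAZ2B (50 nM final) in PBS pH 7.4, 0.01% Tween-20; complex preformed 30 min RT, then compounds (top 110 uM) 30 min RT, beads 20 min dark.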
# HP1b chromo inh = blocks HP1-beta chromodomain binding to methylated histone tails; AlphaScreen HP1-beta / biotin-H3K9me3 peptide binding; Potency, µM (series often up to 114 µM), most hits filed as inhibitors; actives 0.56% (n = 390,000); AID 540317; also: nearly all actives have a fitted effect of over 70% in size
# Target sequence (P83916 whole entry, looked up): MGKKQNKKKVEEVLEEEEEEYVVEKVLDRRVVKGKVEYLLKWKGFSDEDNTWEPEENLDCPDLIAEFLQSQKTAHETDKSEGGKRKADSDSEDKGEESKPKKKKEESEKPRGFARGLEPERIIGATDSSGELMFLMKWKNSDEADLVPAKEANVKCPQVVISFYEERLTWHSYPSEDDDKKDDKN
#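 HP1-beta protein (50 nM final) preincubated 30 min at room temperature with biotinylated H3(1-18)K9me3 peptide (50 nM) in PBS pH 7.4, 0.01% Tween-20, then compound added for 30 min. AlphaScreen streptavidin donor/nickel chelate acceptor beads (10 ug/mL final), 30 min dark, luminescence read.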
# PLK1 PBD inh = inhibitors of human PLK1 polo-box domain binding. P53350. Potency, µM, actives largely listed as inhibitors. Plk1 PBD binding of FITC phosphopeptide, fluorescence polarization. actives 2.8% (n = 360,000). AID 720504; also: series mostly up to about 57 µM; nearly all actives have a fitted effect of over 65% in size
# Hits are given with their value; n = inactive; u = inconclusive; x = no result given; [ ] = dose if it differs, or a comment. Compounds with a hit are over-represented: about 12% of the library has one in this group of screens. Unless noted, calls follow the shape of the dose curve; as a rule, active = well fitted curve in the direction sought with a large enough effect; inconclusive = small, poorly fitted or top-dose-only effect, or another doubt; inactive = no such curve, though single readings can be large; an effect the other way counts as inactive or inconclusive.
SMILES,G9a inh,PI5P4Ka inh,JMJD2A Tudor,BAZ2B inh,HP1b chromo inh,PLK1 PBD inh
CCOC(=O)N1CCN(C(=O)Cn2nc(-c3ccc(Cl)cc3)ccc2=O)CC1,n[12.7 µM],n,n,n,n,n
O=C(NCCc1ccccc1F)C1CCC(=O)N(Cc2ccccc2F)C1 (stereo not drawn),n,n,u,n,n,27µM
O=C1NC[C@@H](CCCCN2C[C@H](Cc3ccccc3)N(Cc3ccccc3)C(=O)C2=O)N(CCc2ccccc2)C1=O,x,n,x,x,x,n
Cc1cc(=O)n2[nH]c(-c3ccsc3-n3c(C)ccc3C)cc2n1,x,-86,n[11.4 µM],45µM,n,n
CC(=O)c1nc2ccccc2n1S(=O)(=O)c1ccc(C)cc1,u,x,n,u,n,n
CCCCN1C[C@H](C)[C@@H](CC(=O)NCc2ccccc2)C1=O,45µM,n,n,n,n,n
C[C@H](NC(=O)c1nc[nH]c1C(=O)NCCCCCN)C(=O)OCc1ccccc1,n[2.33 µM],n,45µM,50µM,n,n
S=c1[nH]nc(-c2cc3ccccc3o2)n1Cc1ccccc1,1.1µM,n,n,u,n,n
COc1ccccc1-c1cc(-c2ccccc2)nc(SC(C(N)=O)c2ccccc2)c1C#N (stereo not drawn),n,n,n,79µM,n,n
Cc1c(C(=O)c2ccc(F)cc2F)c2ccccn2c1CCC#N,8.9µM,n,n,18µM,n,n
COc1ccc(C(CC(=O)N2CCCC(C)C2)c2c(OC)cc(OC)c3c(-c4ccccc4)cc(=O)oc23)cc1 (stereo not drawn),n[12.7 µM],u,45µM,45µM,n,u
CC1CN=C(N(C(=O)Nc2ccccc2)c2ccc(S(=O)(=O)N3CCOCC3)cc2)S1 (stereo not drawn),7.08µM,n,n,n,n,n
Cc1cc(NC(=O)c2ccco2)sc1C,u,n,n,n,n,n
COc1ccc(/C=C2\SC(=O)N(CCCC(=O)Nc3ccc(C(=O)O)cc3)C2=O)cc1,x,n,x,x,x,n
COCCn1c(CCC(=O)Nc2ccc(C)c(Cl)c2)nc2cccnc21,n,x,n,n,n,x
c1ccc(CCNc2ccccc2)cc1,u,x,x,56µM,x,x
CN(C)S(=O)(=O)c1cccc(NC(=O)CNC2CCCCC2)c1,50.1µM,n,22.4µM,u,u,n
CCOc1cc(N2CCOCC2)c(OCC)cc1NC(=O)c1cc(-c2ccco2)nc2ccccc12,8.9µM,x,50µM,x,u,n
COC(=O)CSc1nnc(CNc2ccc(Cl)cc2)n1Cc1ccccc1,56µM,x,n,u,n,n
O=S(=O)(c1ccc2nc(N3CCN(c4ccccc4F)CC3)ccc2c1)N1CCCCC1,18µM,n,n,n,n,n
Cc1nc2ccccn2c1C(=O)NNC(=O)Nc1ccccc1,50µM,n,n,n,n,n
CC(C)Nc1cccnc1N1CCN(C(=O)c2cc3cc(NS(C)(=O)=O)ccc3[nH]2)CC1,n[12.7 µM],x,x,x,x,x
COc1cc(OC)c2c(-c3ccccc3)cc(=O)oc2c1C(CC(=O)N1CCCC1)c1ccc(N(C)C)cc1 (stereo not drawn),x,x,22µM,x,u,x
O=C(Nc1cnc(N2CCN(c3ccccc3)CC2)c(C(=O)O)c1)c1cccs1,u,x,79.4µM,50.1µM,n,x
Cc1ccc(S(=O)(=O)NCC(=O)OCc2nnc(-c3ccccc3)o2)cc1C,n,n,n,n,n,n
SMILES,G9a inh,PI5P4Ka inh,JMJD2A Tudor,BAZ2B inh,HP1b chromo inh,PLK1 PBD inh
COC(=O)/C=c1/s/c(=C(/C#N)C(=O)N2CCCCC2)n(-c2ccccc2)c1=O,n,n,n,n,n,n
O=C(Nc1cc2c3c(c1)CC(=O)N3CCC2)c1ccco1,35µM,n,n,n,n,n
C#CCOC(=O)CCCNc1ccc([N+](=O)[O-])cc1[N+](=O)[O-],n,x,56µM,50µM,n,n
CC1(Cc2ccc(C(F)(F)F)nc2)C(=O)Nc2cc(-c3ccccc3Cl)ccc21 (stereo not drawn),x,n,x,x,x,n
CC(=O)C1CCC2C3CC(C)=C4CC(O)CCC4(C)C3CCC12C (stereo not drawn),x,n,n,x,n,n
O=c1cc(CO)oc(C(Nc2ccccn2)c2ccccc2F)c1O (stereo not drawn),x,n,22µM,x,u,u
O=C(Nc1ccc(C(=O)OCc2cc(=O)n3nc(C4CC4)sc3n2)cc1)c1ccccc1,u,x,n,n,n,x
CN(Cc1ccsc1)C(=O)Cn1cc(Br)ccc1=O,n,n,n,n,n,n
Cc1ccc(C(=O)NCC(=O)OC(C)C(=O)Nc2ccc(N(C)C)cc2)s1 (stereo not drawn),40µM,n,n,n,n,n
Cc1c(C)n(Cc2ccccc2)c2ccc(C(=O)N3CCN(c4ccc(F)cc4)CC3)cc12,u,x,u,n,n,x
O=C(COc1cccc2cccnc12)N/N=C/c1ccccc1O,x,n,n,n,n,n
O=C1C=C(c2c(O)ccc3ccccc23)c2ccccc2C1=O,x,u,40µM,x,25µM,7.5µM
COc1cc(OC)c(NC(=O)c2c(C)oc3ncn(C)c(=O)c23)cc1Cl,n,x,n,n,n,x
O=c1cc(-c2ccccc2)n2c(SCc3c(F)cccc3Cl)nnc2[nH]1,n,x,n,n,n,x
CCCCS(=O)(=O)CC(O)CSc1nc(-c2ccc(C)cc2)cc(-c2ccccc2)c1C#N (stereo not drawn),7.9µM,x,n,n,n,x
COc1cc([C@@H]2c3cc4c(cc3[C@@H](O[C@@H]3O[C@@H]5CO[C@@H](C)O[C@H]5[C@H](O)[C@H]3O)[C@H]3COC(=O)[C@H]23)OCO4)cc(OC)c1O,x,n,n,x,n,n
CCN(CC)CCOC(=O)C(Cc1ccco1)Cc1cccc2ccccc12 (stereo not drawn),x,n,13µM,x,u,n
COc1cc(/C=C/C(=O)Nc2cc(S(=O)(=O)N3CCOCC3)ccc2N2CCCC2)cc(OC)c1OC,10µM,n,n,n,u,6.7µM
CC(C)c1ccc(NC(=O)CSc2ncccc2C(=O)Oc2cccc([N+](=O)[O-])c2)cc1,50µM,n,n,n,n,n
COc1ccc(C(=O)NC(=S)NNC(=O)c2c(-c3ccccc3)noc2C)cc1OC,32µM,n,n,n,n,n
O=C(COc1ccc(Cl)cc1)NNC(=S)NCc1ccccc1,31.6µM,n,n,n,n,n
Cc1cccc(N2C(=O)N(CC(=O)C(C)(C)C)c3ccccc3S2(=O)=O)c1C,n,x,n,n,n,x
COC(=O)c1ccc(-n2c(C)cc(C(=O)COC(=O)C3=COCCO3)c2C)cc1,x,n,n,x,n,n
CCOc1cc(C(=S)N2CCOCC2)ccc1OC,10µM,x,n,n,n,24µM
COc1ccc(C2c3cc(OC)c(OC)cc3CC(=O)N2c2ccc(C)cc2)cc1 (stereo not drawn),n,x,n,n,n,x
COc1ccc(C(=O)NC(=S)N2CC(C)OC(C)C2)cc1 (stereo not drawn),n,n,n,n,n,n
CCc1ccc(NC(=O)C2CCCN(S(=O)(=O)c3c(C)noc3/C=C/N(C)C)C2)cc1 (stereo not drawn),n,x,n,n,n,x
CCOc1ccc(NS(=O)(=O)c2ccc(C(=O)N(C)Cc3cccc(OC)c3OC)cc2)cc1,n,n,89µM,n,n,n
C/C(CC(=O)Nc1ccc(N(C)C)cc1)=N\NC(=O)c1ccccc1Cl,x,n,x,x,x,n
Cc1ccc2oc3c(c(=O)c2c1)C(c1cccc(Cl)c1)N(CCCN1CCOCC1)C3=O (stereo not drawn),50µM,n,n,n,n,n
